# Compounds without any hit were thinned out: in the full panel of roughly 79,000, 15% have a hit. Values without a mark were called inactive. Active and inactive are the calls of the source. Cut-off read from the data, not from the text of the source: active = growth inhibition above about 70%; inactive = the rest.
# Experiments:
# [1] = NCI Yeast Anticancer Drug Screen. Data for the sgs1 strain (AID 173);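 note: 0% = growth of vehicle-only control cultures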; conditions: S. cerevisiae sgs1 mutant, active compounds read high
# In short: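 Relative growth inhibition, referenced to vehicle, was determined in a yeast strain with a defined alteration affecting DNA damage repair or cell cycle control after compound exposure.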
# [2] = NCI Yeast Anticancer Drug Screen. Data for the mlh1 rad18 strain (AID 175); conditions: S. cerevisiae mlh1 rad18 strain growth inhibition, active compounds read high
# In short: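 In this whole-cell yeast screen, a strain with altered DNA damage repair is challenged with compound, and its growth is measured against matched vehicle-treated controls.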
# [3] = NCI Yeast Anticancer Drug Screen. Data for the rad18 strain (AID 177); conditions: S. cerevisiae rad18 mutant growth inhibition, active compounds read high
# In short: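 Screen uses a yeast strain with a defined lesion in DNA damage repair; compound effect is read as loss of growth compared to untreated vehicle cultures.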
# [4] = NCI Yeast Anticancer Drug Screen. Data for the rad52 strain (AID 147);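 note: 0% = growth of vehicle-treated control cultures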; conditions: S. cerevisiae rad52 mutant growth inhibition, active compounds read high
# In short: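 Measured: yeast growth inhibition. System: strain with a defined DNA damage repair alteration. Reference: vehicle-treated control cultures.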
# [5] = NCI Yeast Anticancer Drug Screen. Data for the wt1 strain (AID 149);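 note: 0% = growth of vehicle-treated wt1 cultures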; conditions: S. cerevisiae wt1 strain (SPY 50644) growth inhibition, active compounds read high
# In short: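 Measured: growth of wt1 yeast under compound versus vehicle treatment, reported as inhibition.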
# [6] = NCI Yeast Anticancer Drug Screen. Data for the rad50EPP+ strain (AID 151);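 note: 0% = growth of vehicle-treated control cultures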; conditions: S. cerevisiae rad50 mutant strain, active compounds read high
# In short: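 One strain with a rad50 alteration (rad50EPP+) was compound-treated, its growth then compared to that of vehicle controls.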
# [7] = NCI Yeast Anticancer Drug Screen. Data for the rad50 strain (AID 155);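 note: 0% = growth of vehicle-only cultures of the same strain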; conditions: S. cerevisiae rad50 strain growth inhibition, active compounds read high
# In short: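 Growth of the mutant yeast was measured after compound exposure and referenced to vehicle-treated cultures.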
# [8] = NCI Yeast Anticancer Drug Screen. Data for the mec2-1 strain (AID 157); conditions: S. cerevisiae mec2-1 strain, active compounds read high
# In short: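 Test agents were screened against the mec2-1 yeast strain, with defined DNA repair or cell cycle alteration. Growth was scored as inhibition against vehicle-only controls.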
# [9] = NCI Yeast Anticancer Drug Screen. Data for the sgs1 mgt1 strain (AID 161);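 note: 0% = growth of cultures given vehicle only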; conditions: S. cerevisiae sgs1 mgt1 strain, active compounds read high
# In short: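 Genetically altered yeast, compound exposure, growth inhibition relative to vehicle.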
# [10] = NCI Yeast Anticancer Drug Screen. Data for the cln2 rad14 strain (AID 165);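 note: 0% = growth equal to vehicle treated cultures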; conditions: S. cerevisiae cln2 rad14 strain, active compounds read high
# In short: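 Growth of compound-exposed yeast (cln2 rad14 genotype) measured and expressed as inhibition relative to vehicle.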
# [11] = NCI Yeast Anticancer Drug Screen. Data for the bub3 strain (AID 167); conditions: S. cerevisiae bub3 mutant strain, active compounds read high
# In short: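 Whole-cell yeast assay. The mutant strain was incubated with compounds, and growth inhibition was determined by comparison with vehicle-treated cells.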
# [12] = NCI Yeast Anticancer Drug Screen. Data for the wt2 strain (AID 169);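 note: 0% = growth of vehicle-treated yeast cultures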; conditions: S. cerevisiae wt2 strain growth inhibition, active compounds read high
# In short: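 Genetically defined yeast strains from a DNA-repair/cell-cycle panel were used. Compound-exposed yeast growth was measured, and the inhibition was calculated relative to vehicle treatment.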
# [13] = NCI Yeast Anticancer Drug Screen. Data for the mlh1 strain (AID 171);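 note: 0% = growth of vehicle-treated control cultures of the same strain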; conditions: S. cerevisiae mlh1 strain growth inhibition, active compounds read high
# In short: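 Here the genetically defined yeast mutant is grown with each compound, and the extent to which its growth falls below that of vehicle-exposed cells is reported.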
# [14] = NCI Yeast Anticancer Drug Screen. Data for the mgt1 strain (AID 153); conditions: S. cerevisiae mgt1 mutant growth inhibition, active compounds read high
# In short: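 After exposure of the mgt1 yeast mutant to compound, growth was measured and reported as inhibition compared with vehicle controls.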
# [15] = NCI Yeast Anticancer Drug Screen. Data for the rad14 strain (AID 159);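 note: 0% = growth of vehicle-treated control cultures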; conditions: S. cerevisiae rad14 strain growth inhibition, active compounds read high
# In short: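 Here, inhibition of yeast growth was measured after compound exposure, using a strain with a genetic defect in DNA damage repair and vehicle-treated cultures as the reference.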
# [16] = NCI Yeast Anticancer Drug Screen. Data for the CLN2oe strain (AID 163);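 note: 0% = growth of vehicle-only control cultures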; conditions: S. cerevisiae CLN2oe strain, active compounds read high
# In short: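 Here, growth inhibition in a cell-cycle-altered yeast strain after compound exposure was quantified against vehicle control growth.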
# [17] = at 5.0 µM (retest, dose inferred, filed as 0.5)
# [18] = at 50.0 µM (retest, dose inferred, filed as 5.0)
smiles,measurement,setting,value
CN1CCN(c2ccc3nc(-c4ccc5nc(-c6ccc(O)cc6)[nH]c5c4)[nH]c3c2)CC1,growth inhibition,[1]; at 1.2 µM,-5%
same,growth inhibition,[1]; at 3.7 µM,2%
same,growth inhibition,[1]; at 11.0 µM,98% (active)
same,growth inhibition,[1]; at 33.0 µM,98% (active)
same,growth inhibition,[1]; at 100.0 µM,97% (active)
same,growth inhibition,[2]; [17],71% (active)
same,growth inhibition,[2]; [18],99% (active)
same,growth inhibition,[2]; at 50.0 µM,99.2% (active)
same,growth inhibition,[3]; at 1.2 µM,-12%
same,growth inhibition,[3]; at 3.7 µM,-29%
same,growth inhibition,[3]; at 11.0 µM,97% (active)
same,growth inhibition,[3]; at 33.0 µM,97% (active)
same,growth inhibition,[3]; at 100.0 µM,97% (active)
COc1cc(C(C)(C)C)cc(OC)c1C(O)(c1c(OC)cc(C(C)(C)C)cc1OC)c1c(OC)cc(C(C)(C)C)cc1OC,growth inhibition,[4]; at 1.2 µM,-10%
same,growth inhibition,[4]; at 3.7 µM,33%
same,growth inhibition,[4]; at 11.0 µM,88% (active)
same,growth inhibition,[4]; at 33.0 µM,92% (active)
same,growth inhibition,[4]; at 100.0 µM,84% (active)
same,growth inhibition,[5]; at 1.2 µM,4%
same,growth inhibition,[5]; at 3.7 µM,42%
same,growth inhibition,[5]; at 11.0 µM,93% (active)
same,growth inhibition,[5]; at 33.0 µM,94% (active)
same,growth inhibition,[5]; at 100.0 µM,91% (active)
same,growth inhibition,[6]; at 1.2 µM,-1%
same,growth inhibition,[6]; at 3.7 µM,14%
same,growth inhibition,[6]; at 11.0 µM,87% (active)
same,growth inhibition,[6]; at 33.0 µM,92% (active)
same,growth inhibition,[6]; at 100.0 µM,83% (active)
same,growth inhibition,[7]; at 1.2 µM,25%
same,growth inhibition,[7]; at 3.7 µM,30%
same,growth inhibition,[7]; [17],33%
same,growth inhibition,[7]; at 11.0 µM,92% (active)
same,growth inhibition,[7]; at 33.0 µM,93% (active)
same,growth inhibition,[7]; [18],94% (active)
same,growth inhibition,[7]; at 50.0 µM,78% (active)
same,growth inhibition,[7]; at 100.0 µM,88% (active)
same,growth inhibition,[8]; at 1.2 µM,-22%
same,growth inhibition,[8]; at 3.7 µM,32%
same,growth inhibition,[8]; [17],81% (active)
same,growth inhibition,[8]; at 11.0 µM,90% (active)
same,growth inhibition,[8]; at 33.0 µM,94% (active)
same,growth inhibition,[8]; [18],96% (active)
same,growth inhibition,[8]; at 50.0 µM,79.7% (active)
same,growth inhibition,[8]; at 100.0 µM,90% (active)
same,growth inhibition,[9]; [17],13%
same,growth inhibition,[9]; [18],97% (active)
same,growth inhibition,[9]; at 50.0 µM,80.1% (active)
same,growth inhibition,[10]; [17],47%
same,growth inhibition,[10]; [18],96% (active)
same,growth inhibition,[10]; at 50.0 µM,77.3% (active)
same,growth inhibition,[11]; at 1.2 µM,-25%
same,growth inhibition,[11]; at 3.7 µM,44%
same,growth inhibition,[11]; [17],76% (active)
same,growth inhibition,[11]; at 11.0 µM,92% (active)
same,growth inhibition,[11]; at 33.0 µM,94% (active)
same,growth inhibition,[11]; [18],96% (active)
same,growth inhibition,[11]; at 50.0 µM,75.8% (active)
same,growth inhibition,[11]; at 100.0 µM,85% (active)
same,growth inhibition,[12]; at 1.2 µM,-17%
same,growth inhibition,[12]; at 3.7 µM,15%
same,growth inhibition,[12]; at 11.0 µM,92% (active)
same,growth inhibition,[12]; at 33.0 µM,94% (active)
same,growth inhibition,[12]; at 100.0 µM,82% (active)
same,growth inhibition,[13]; at 1.2 µM,-19%
same,growth inhibition,[13]; at 3.7 µM,-12%
same,growth inhibition,[13]; at 11.0 µM,89% (active)
same,growth inhibition,[13]; at 33.0 µM,94% (active)
same,growth inhibition,[13]; at 100.0 µM,88% (active)
same,growth inhibition,[1]; at 1.2 µM,-3%
same,growth inhibition,[1]; at 3.7 µM,4%
same,growth inhibition,[1]; at 11.0 µM,95% (active)
same,growth inhibition,[1]; at 33.0 µM,95% (active)
same,growth inhibition,[1]; at 100.0 µM,89% (active)
same,growth inhibition,[2]; [17],15%
same,growth inhibition,[2]; [18],93% (active)
same,growth inhibition,[2]; at 50.0 µM,76.1% (active)
same,growth inhibition,[3]; at 1.2 µM,-4%
same,growth inhibition,[3]; at 3.7 µM,10%
same,growth inhibition,[3]; at 11.0 µM,93% (active)
same,growth inhibition,[3]; at 33.0 µM,94% (active)
same,growth inhibition,[3]; at 100.0 µM,87% (active)
CCOc1ccccc1N1C(=O)CC(Sc2ccccc2N)C1=O (centres undefined),growth inhibition,[5]; at 1.2 µM,12%
same,growth inhibition,[5]; at 3.7 µM,17%
same,growth inhibition,[5]; at 11.0 µM,10%
same,growth inhibition,[5]; at 33.0 µM,15%
same,growth inhibition,[5]; at 100.0 µM,9%
same,growth inhibition,[6]; at 1.2 µM,19%
same,growth inhibition,[6]; at 3.7 µM,8%
same,growth inhibition,[6]; at 11.0 µM,8%
same,growth inhibition,[6]; at 33.0 µM,16%
same,growth inhibition,[6]; at 100.0 µM,25%
same,growth inhibition,[14]; at 1.2 µM,3%
same,growth inhibition,[14]; at 3.7 µM,-10%
same,growth inhibition,[14]; at 11.0 µM,-13%
same,growth inhibition,[14]; at 33.0 µM,-5%
same,growth inhibition,[14]; at 100.0 µM,1%
same,growth inhibition,[7]; at 1.2 µM,13%
same,growth inhibition,[7]; at 3.7 µM,2%
same,growth inhibition,[7]; [17],39%
same,growth inhibition,[7]; at 11.0 µM,17%
same,growth inhibition,[7]; at 33.0 µM,10%
same,growth inhibition,[7]; [18],75% (active)
same,growth inhibition,[7]; at 50.0 µM,0.8%
same,growth inhibition,[7]; at 100.0 µM,-20%
same,growth inhibition,[8]; at 1.2 µM,2%
same,growth inhibition,[8]; at 3.7 µM,10%
same,growth inhibition,[8]; [17],57%
same,growth inhibition,[8]; at 11.0 µM,-9%
same,growth inhibition,[8]; at 33.0 µM,0%
same,growth inhibition,[8]; [18],85% (active)
same,growth inhibition,[8]; at 50.0 µM,-12.4%
same,growth inhibition,[8]; at 100.0 µM,-19%
same,growth inhibition,[15]; at 1.2 µM,-23%
same,growth inhibition,[15]; at 3.7 µM,-23%
same,growth inhibition,[15]; at 11.0 µM,-41%
same,growth inhibition,[15]; at 33.0 µM,-48%
same,growth inhibition,[15]; at 100.0 µM,-55%
same,growth inhibition,[9]; [17],-5%
same,growth inhibition,[9]; [18],24%
same,growth inhibition,[9]; at 50.0 µM,14.4%
same,growth inhibition,[16]; at 1.2 µM,10%
same,growth inhibition,[16]; at 3.7 µM,6%
same,growth inhibition,[16]; at 11.0 µM,1%
same,growth inhibition,[16]; at 33.0 µM,-15%
same,growth inhibition,[16]; at 100.0 µM,-19%
same,growth inhibition,[10]; [17],39%
same,growth inhibition,[10]; [18],1%
same,growth inhibition,[10]; at 50.0 µM,-13.9%
same,growth inhibition,[11]; at 1.2 µM,-4%
same,growth inhibition,[11]; at 3.7 µM,1%
same,growth inhibition,[11]; [17],30%
same,growth inhibition,[11]; at 11.0 µM,-10%
same,growth inhibition,[11]; at 33.0 µM,-23%
same,growth inhibition,[11]; [18],38%
same,growth inhibition,[11]; at 50.0 µM,11.4%
same,growth inhibition,[11]; at 100.0 µM,-38%
same,growth inhibition,[12]; at 1.2 µM,-2%
same,growth inhibition,[12]; at 3.7 µM,-7%
same,growth inhibition,[12]; at 11.0 µM,-8%
same,growth inhibition,[12]; at 33.0 µM,-7%
same,growth inhibition,[12]; at 100.0 µM,-13%
same,growth inhibition,[13]; at 1.2 µM,-10%
same,growth inhibition,[13]; at 3.7 µM,-18%
same,growth inhibition,[13]; at 11.0 µM,-33%
same,growth inhibition,[13]; at 33.0 µM,-18%
same,growth inhibition,[13]; at 100.0 µM,-24%
same,growth inhibition,[1]; at 1.2 µM,16%
same,growth inhibition,[1]; at 3.7 µM,5%
same,growth inhibition,[1]; at 11.0 µM,6%
same,growth inhibition,[1]; at 33.0 µM,14%
same,growth inhibition,[1]; at 100.0 µM,-1%
same,growth inhibition,[2]; [17],37%
same,growth inhibition,[2]; [18],70% (active)
same,growth inhibition,[2]; at 50.0 µM,16.5%
same,growth inhibition,[3]; at 1.2 µM,1%
same,growth inhibition,[3]; at 3.7 µM,-12%
same,growth inhibition,[3]; at 11.0 µM,-22%
same,growth inhibition,[3]; at 33.0 µM,-13%
same,growth inhibition,[3]; at 100.0 µM,-24%

# Source: PubChem BioAssay (NCI)
